The results in this text go back to PubChem BioAssay (NCI).

Molecules are shown by their SMILES. The panel holds about 83,000 compounds, 20% with a hit somewhere; the sample as a whole holds those more often.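 Step 1: grow cells in 96-well plates. Step 2: add test compound at a single concentration. Step 3: incubate 48 h. Step 4: record percent growth.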 Values without a mark were called inactive. Activity calls are given as the source filed them. Rule for the calls: active = growth percent below 10; inactive = the rest.

Among the test systems are HCT-15 colon; HT29 colon; SNB-19 CNS; U251 CNS; PC-3 prostate; SK-MEL-5 melanoma; UACC-62 melanoma; LOX IMVI melanoma; SK-MEL-28 melanoma; SK-MEL-2 melanoma; EKVX NSCLC; SN12C renal; UO-31 renal; TK-10 renal; ACHN renal; CAKI-1 renal; A498 renal; CCRF-CEM leukemia; MOLT-4 leukemia; SNB-75 CNS.
Holding throughout (experiment): NCI-60 one-dose screen, 48 h (100 = growth as untreated, 0 = no growth, -100 = all killed)
What all share (conditions): 10 µM unless noted

`C/C(=C(/c1ccc(O)cc1)c1ccc(Cl)cc1)c1ccccc1`: the growth in the assay with HCT-15 colon was -81.9% (active); with HT29 colon, -66.6% (active); with SNB-19 CNS, -86.2% (active); in the assay on U251 CNS it was -94.6% (active); with PC-3 prostate it was -74.6% (active); in the assay with SK-MEL-5 melanoma, -98.9% (active). Also, the growth in the assay on UACC-62 melanoma is -94.5% (active); in the assay on LOX IMVI melanoma, -95.7% (active); with SK-MEL-28 melanoma, -96.3% (active); in the assay on SK-MEL-2 melanoma it was -85.1% (active); in the assay on EKVX NSCLC it was -81% (active); in the assay with SN12C renal, -90.5% (active). Further, the growth is -100% (active) in the assay with UO-31 renal; -63.7% (active) with TK-10 renal; -92.3% (active) in the assay on ACHN renal; -54.2% (active) in the assay on CAKI-1 renal; -55.1% (active) in the assay with A498 renal; -61.2% (active) in the assay on CCRF-CEM leukemia. In addition, the growth with MOLT-4 leukemia is -29.5% (active).

`C=C1C(=O)O[C@H]2[C@H]1CC/C(Cn1cc(Cn3ccc4ccccc43)nn1)=C\CC[C@@]1(C)O[C@@H]21`: the growth in the assay with HCT-15 colon is -34.5% (active); in the assay on HT29 colon, -13.8% (active); in the assay with SNB-19 CNS, 71.1%; with U251 CNS, 48.7%; in the assay on PC-3 prostate it was 40.8%; with SK-MEL-5 melanoma, 30.1%. Also, the growth in the assay with UACC-62 melanoma is 33.4%; in the assay with LOX IMVI melanoma, -82.8% (active); with SK-MEL-28 melanoma, 14%; in the assay with SK-MEL-2 melanoma, 61.5%; in the assay with EKVX NSCLC, 58.6%; with SN12C renal it was 39.8%. The growth in the assay with UO-31 renal was -77.2% (active); in the assay on TK-10 renal it was 16.8%; in the assay on ACHN renal, -52.9% (active); with CAKI-1 renal, 18.3%; in the assay with A498 renal it was 74.3%; in the assay with CCRF-CEM leukemia, -18.6% (active). The growth in the assay on MOLT-4 leukemia was -8.31% (active).

For `CCCCCCCCCC(=O)Oc1ccc(/C(=C(/C)Cc2cccc(OC)c2)c2ccc(OCCN(C)C)cc2)cc1`, the growth in the assay on HCT-15 colon is 105%; in the assay on HT29 colon, 109%; with SNB-19 CNS, 109%; with U251 CNS, 110%; in the assay with PC-3 prostate, 110%; with SK-MEL-5 melanoma, 107%. Moreover, the growth in the assay on UACC-62 melanoma is 97.8%; in the assay on LOX IMVI melanoma, 102%; with SK-MEL-28 melanoma it was 114%; in the assay on SK-MEL-2 melanoma it was 107%; with EKVX NSCLC, 94.7%; in the assay on SN12C renal, 99.2%. Besides, the growth in the assay with UO-31 renal is 92.5%; in the assay with TK-10 renal it was 109%; with ACHN renal, 110%; in the assay with CAKI-1 renal, 102%; with A498 renal, 95.8%; in the assay with CCRF-CEM leukemia, 103%. Also, the growth in the assay with MOLT-4 leukemia is 115%.

Turning to `CCN(CC)CCCNc1cccc2c(SCc3ccccc3)ccnc12`, the growth was 81.1% in the assay on HCT-15 colon; -33.1% (active) with HT29 colon; 87.1% in the assay on SNB-75 CNS; 48.6% in the assay with U251 CNS; 17.7% with PC-3 prostate; 85.4% in the assay on SK-MEL-5 melanoma. Also, the growth in the assay on LOX IMVI melanoma is 24%; in the assay with SK-MEL-28 melanoma, 108%; with SK-MEL-2 melanoma, 114%; in the assay with EKVX NSCLC it was 63.5%; with UO-31 renal it was -9.99% (active); in the assay on TK-10 renal, 63.7%. Besides, the growth with ACHN renal is 102%; in the assay on CAKI-1 renal, 58.8%; with A498 renal, 75.7%; in the assay with CCRF-CEM leukemia it was -26.1% (active); with MOLT-4 leukemia, -24.2% (active).

Consider `COC(=S)SCN(CSC(=S)OC)c1ccc(Cl)cc1`, for which the growth was 86.3% with HCT-15 colon; 102% in the assay with HT29 colon; 58.9% in the assay with SNB-75 CNS; 90.9% in the assay on U251 CNS; 99.3% in the assay with PC-3 prostate; 83.6% in the assay with SK-MEL-5 melanoma. Moreover, the growth was 58% in the assay with UACC-62 melanoma; 102% in the assay with SK-MEL-28 melanoma; 106% with SK-MEL-2 melanoma; 80.7% in the assay with SN12C renal; 66.5% in the assay with UO-31 renal; 109% in the assay on TK-10 renal. Also, the growth in the assay on ACHN renal is 75.3%; in the assay with CAKI-1 renal it was 62.8%; in the assay with A498 renal it was 86.8%; in the assay with CCRF-CEM leukemia it was 77.7%; with MOLT-4 leukemia, 81.7%.

With `CS(=O)(=O)c1ccc(-c2cnc3ccc(-c4cccc(S(C)(=O)=O)c4)nn23)cc1`, the growth in the assay with HCT-15 colon was 28.2%; in the assay on HT29 colon it was 33.7%; with SNB-75 CNS it was 12.4%; in the assay with U251 CNS, 46.3%; in the assay on PC-3 prostate, 37.6%; with SK-MEL-5 melanoma it was 38.3%. Besides, the growth is 28.8% in the assay on UACC-62 melanoma; 52.5% in the assay on SK-MEL-28 melanoma; 48.3% in the assay with SK-MEL-2 melanoma; 67.5% in the assay on EKVX NSCLC; 46.8% in the assay with SN12C renal; 24.2% in the assay on UO-31 renal. The growth in the assay with TK-10 renal was 40%; in the assay with ACHN renal, 22.4%; in the assay on CAKI-1 renal, 23.2%; with A498 renal it was -15.6% (active); with CCRF-CEM leukemia it was 18.4%; in the assay with MOLT-4 leukemia, 0.943% (active).

Turning to `CCCN(CCC)CN(CCC)CCC`, the growth in the assay on HCT-15 colon was 102%; with HT29 colon, 96.5%; in the assay on SNB-75 CNS, 96%; in the assay on U251 CNS it was 98.1%; in the assay on PC-3 prostate, 97.5%; in the assay with SK-MEL-5 melanoma, 107%. In addition, the growth with LOX IMVI melanoma was 104%; in the assay with SK-MEL-28 melanoma it was 106%; in the assay with SK-MEL-2 melanoma, 108%; in the assay on EKVX NSCLC, 98.8%; in the assay on UO-31 renal it was 84.8%; with TK-10 renal, 106%. Moreover, the growth in the assay on ACHN renal is 102%; with CAKI-1 renal, 96.3%; in the assay on A498 renal, 91.8%; with MOLT-4 leukemia, 97.1%.

Take `Nc1cccc(-c2nc3sccn3c2-c2ccnc(NCCCNS(=O)(=O)c3ccc(C(F)(F)F)cc3)n2)c1`: the growth with HCT-15 colon is 1.79% (active); in the assay on HT29 colon, 14%; with SNB-19 CNS it was 29.1%; with U251 CNS it was 19.8%; in the assay on PC-3 prostate, 1.93% (active); in the assay with SK-MEL-5 melanoma, -90.5% (active). Besides, the growth in the assay on UACC-62 melanoma is -33.3% (active); with LOX IMVI melanoma, -30.2% (active); with SK-MEL-28 melanoma it was 11.2%; in the assay on SK-MEL-2 melanoma, -21.7% (active); with EKVX NSCLC, 21.1%; in the assay on SN12C renal, 12.8%. Moreover, the growth in the assay with UO-31 renal is -8.25% (active); with TK-10 renal, 47.5%; in the assay on ACHN renal, 6.33% (active); with CAKI-1 renal, 18.3%; with A498 renal, 11.2%; with CCRF-CEM leukemia it was 6.17% (active). Further, the growth in the assay on MOLT-4 leukemia was -29.6% (active).
